Data as given in PubChem BioAssay.
Activity calls are given as the source filed them. Unless noted, no rule for the calls is given here.

What was measured:
[1] = test system: Wnt5a (protein binding on small-molecule microarray); assay: small molecules binding Wnt5a protein – biophysical, small-molecule microarray, 635/667 nm fluorescence, primary screen (AID 1142); conditions: 635 nm fluorescence, higher = more signal;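 also: fluorescence read at 667 nm with signal to noise per printed feature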
[2] = ATP-based viability of Huh7 replicon cells – cell-based, CellTiter-Glo luminescence, basal, 48 h, cytotoxicity control for HCV replication inhibitor project, primary screen (AID 1143); conditions: higher = more signal, called active from +8 up or from −8 down;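 also: Huh7 hepatoma cells carrying a hepatitis C replication reporter with no stimulus; test concentration not given here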
[3] = Pseudomonas biofilm growth suppression – PAO1 strain, BacTiter-Glo luminescence, LB-PBS, primary screen (AID 1144); conditions: P. aeruginosa PAO1 biofilm, 12 h, higher = more signal
[4] = basal CRE-LacZ reporter activity in PC12 – cell-based, unstimulated, primary screen (AID 1145); conditions: no forskolin, luminescence, 4.5 h, higher = more signal, called active from +8 up or from −8 down
[5] = forskolin-driven CRE-LacZ activity in PC12 – cell-based, CRE-LacZ reporter, forskolin-stimulated, primary screen (AID 1146); conditions: luminescence, 4.5 h, higher = more signal, called active from +8 up or from −8 down;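 also: PC12 cells with 6xCRE LacZ reporter stimulated by forskolin 10 µM; beta-galactosidase reporter signal reflecting CREB driven transcription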
[6] = target: Streptavidin (Streptomyces avidinii) (UniProt P22629); assay: compounds binding control protein streptavidin – biophysical, small-molecule microarray, 635/667 nm fluorescence, artefact control for SMM compound annotation, primary screen (AID 1147); conditions: higher = more signal;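 also: signal reflects streptavidin binding to arrayed compounds as a control protein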
[7] = probe aInhba binding on compound microarray – biochemical, small-molecule microarray, 635/667 nm fluorescence, primary screen (AID 1148); conditions: higher = more signal;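 also: score merges 667nm spot fluorescence with signal-to-noise for antibody binding to printed compounds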
Torsin-1A (Homo sapiens) [8] = target: Torsin-1A (Homo sapiens) (UniProt O14656); assay: TOR1A wild-type binding on microarray – cell lysate, small-molecule microarray, lysate, 635/667 nm, primary screen (AID 1149); conditions: COS7 hTOR1A-WT lysate, 635 nm fluorescence, higher = more signal
Torsin-1A (Homo sapiens) [9] = target: Torsin-1A (Homo sapiens) (UniProt O14656); assay: torsin A mutant lysate binding on microarrays – cell lysate, small-molecule microarray, COS7 lysate, 635/667 nm fluorescence, primary screen (AID 1150); conditions: COS7 hTOR1A mutant lysate, 635 nm fluorescence, higher = more signal;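 also: score pools 667 nm emission and signal to noise measuring lysate protein binding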
[10] = test system: Sonic hedgehog protein (Shh); assay: Sonic hedgehog microarray binding compounds – biochemical, small-molecule microarray, 635/667 nm fluorescence, primary screen (AID 1151); conditions: 635 nm fluorescence, higher = more signal;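 also: Shh protein binding to compounds spotted on small-molecule microarray slides; score combines spot fluorescence intensity with signal-to-noise across triplicate slides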
[11] = optical density shifts of acrAB sulA E. coli – strain DRC41, OD650, 48 h, E. coli filamentation inducer project, primary screen (AID 1152); conditions: higher = more signal, called active from +8 up or from −8 down;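 also: E. coli MC1000 strain DRC41 lacking acrAB efflux pump and sulA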
[12] = probe aLefty1 binding on compound microarray – biochemical, small-molecule microarray, 635/667 nm fluorescence, primary screen (AID 1153); conditions: higher = more signal;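 also: score merges spot fluorescence with signal-to-noise ratio from the scanned slide images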
[13] = plasmodial surface anion channel blockers, osmotic lysis – cell-based, P. falciparum Indochina, OD700, 1 h, primary screen (AID 1154); conditions: P. falciparum Indochina infected RBC osmotic lysis, higher = more signal, called active from +8 up or from −8 down
[14] = plasmodial surface anion channel blockers, osmotic lysis – cell-based, P. falciparum Indochina, OD700, 2 h, primary screen (AID 1155);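 also: lysis reports solute entry through the parasite surface anion channel PSAC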; conditions: P. falciparum Indochina infected erythrocytes, higher = more signal, called active from +8 up or from −8 down
[15] = changes in parasitized red cell lysis, either direction – P. falciparum Indochina, OD700, 3 h, PSAC antagonist project, primary screen (AID 1156); conditions: P. falciparum-infected erythrocytes, osmotic lysis, higher = more signal, called active from +8 up or from −8 down
[16] = plasmodial surface anion channel blockers, osmotic lysis – cell-based, P. falciparum Indochina, OD700, 18 h, primary screen (AID 1157); conditions: P. falciparum Indochina infected erythrocytes, osmotic lysis OD700, 18 h; higher = more signal, called active from +8 up or from −8 down
[17] = S6 kinase pathway phospho-S6 level changes – cell-based, A549, cytoblot, luminescence, serum-stimulated, primary screen (AID 1158); conditions: 5 h, higher = more signal;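 also: serum-stimulated A549 lung adenocarcinoma cells; signal is phosphorylated S6 detected by cytoblot immunostaining with HRP secondary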
[18] = target: NADPH oxidase 2 (Homo sapiens) (UniProt P04839); assay: compounds shifting NOX2 Amplex Red fluorescence – cell-based, HEK293-NOX2, PMA-stimulated, NOX inhibitor project, primary screen (AID 1159); conditions: 45 min, higher = more signal, called active from +8 up or from −8 down; also: test concentration not given here
[19] = target: NADPH oxidase 4 (Homo sapiens) (UniProt Q9NPH5); assay: compounds shifting NOX4 Amplex Red fluorescence – cell-based, HEK293-NOX4, tetracycline-induced, NOX inhibitor project, primary screen (AID 1160); conditions: HEK293-NOX4, Amplex Red H2O2 fluorescence, 45 min; higher = more signal, called active from +8 up or from −8 down
[20] = target: NADPH oxidase 5 (Homo sapiens) (UniProt Q96PH1); assay: compounds shifting NOX5 Amplex Red fluorescence – cell-based, HEK293-NOX5, NOX inhibitor project, primary screen (AID 1161); conditions: HEK293-NOX5, ionomycin, 45 min, higher = more signal
NADPH oxidase 5 (Homo sapiens), sequence (Q96PH1 whole entry, looked up): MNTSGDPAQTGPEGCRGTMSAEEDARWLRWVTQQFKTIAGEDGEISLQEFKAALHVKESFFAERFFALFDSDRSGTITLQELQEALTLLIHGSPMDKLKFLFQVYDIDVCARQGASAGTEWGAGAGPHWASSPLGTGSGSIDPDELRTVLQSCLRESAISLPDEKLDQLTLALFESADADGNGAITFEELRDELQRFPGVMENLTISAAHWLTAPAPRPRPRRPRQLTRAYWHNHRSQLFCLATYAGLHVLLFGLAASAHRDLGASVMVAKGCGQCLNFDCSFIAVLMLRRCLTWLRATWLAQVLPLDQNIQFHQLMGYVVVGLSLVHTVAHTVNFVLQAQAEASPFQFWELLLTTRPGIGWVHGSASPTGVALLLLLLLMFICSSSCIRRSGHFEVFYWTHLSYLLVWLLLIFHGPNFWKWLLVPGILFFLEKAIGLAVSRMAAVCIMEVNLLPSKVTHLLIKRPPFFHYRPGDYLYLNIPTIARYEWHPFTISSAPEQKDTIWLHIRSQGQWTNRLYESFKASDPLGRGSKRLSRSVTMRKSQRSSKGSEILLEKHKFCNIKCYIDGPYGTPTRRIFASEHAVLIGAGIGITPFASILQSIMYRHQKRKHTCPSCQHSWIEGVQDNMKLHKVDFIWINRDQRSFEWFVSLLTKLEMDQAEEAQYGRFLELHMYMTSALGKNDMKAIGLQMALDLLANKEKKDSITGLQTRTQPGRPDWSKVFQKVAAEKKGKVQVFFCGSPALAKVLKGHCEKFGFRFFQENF

Torsin-1A (Homo sapiens), sequence (O14656 whole entry, looked up): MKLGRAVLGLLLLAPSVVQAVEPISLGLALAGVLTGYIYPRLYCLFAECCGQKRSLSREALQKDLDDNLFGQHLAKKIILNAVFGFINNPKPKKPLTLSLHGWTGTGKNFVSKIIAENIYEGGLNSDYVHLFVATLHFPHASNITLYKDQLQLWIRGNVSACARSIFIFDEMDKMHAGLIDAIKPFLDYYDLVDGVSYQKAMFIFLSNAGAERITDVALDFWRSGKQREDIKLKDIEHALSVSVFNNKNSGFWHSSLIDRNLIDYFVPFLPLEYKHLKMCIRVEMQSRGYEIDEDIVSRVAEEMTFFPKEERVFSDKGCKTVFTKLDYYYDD
NADPH oxidase 2 (Homo sapiens), sequence (P04839 whole entry, looked up): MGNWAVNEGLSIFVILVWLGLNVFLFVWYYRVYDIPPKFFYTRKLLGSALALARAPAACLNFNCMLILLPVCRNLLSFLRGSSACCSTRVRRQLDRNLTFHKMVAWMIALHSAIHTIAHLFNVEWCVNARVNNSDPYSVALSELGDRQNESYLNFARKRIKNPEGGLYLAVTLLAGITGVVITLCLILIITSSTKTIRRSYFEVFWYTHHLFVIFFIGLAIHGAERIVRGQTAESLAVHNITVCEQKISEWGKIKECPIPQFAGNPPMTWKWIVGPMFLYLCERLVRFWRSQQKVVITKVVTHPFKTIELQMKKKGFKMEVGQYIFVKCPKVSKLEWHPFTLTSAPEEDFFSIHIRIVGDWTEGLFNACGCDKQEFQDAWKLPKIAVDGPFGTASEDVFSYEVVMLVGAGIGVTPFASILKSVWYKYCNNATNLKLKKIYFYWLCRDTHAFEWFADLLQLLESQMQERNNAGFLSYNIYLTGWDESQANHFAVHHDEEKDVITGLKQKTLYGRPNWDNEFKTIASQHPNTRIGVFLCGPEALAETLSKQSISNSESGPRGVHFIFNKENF
NADPH oxidase 4 (Homo sapiens), sequence (Q9NPH5 whole entry, looked up): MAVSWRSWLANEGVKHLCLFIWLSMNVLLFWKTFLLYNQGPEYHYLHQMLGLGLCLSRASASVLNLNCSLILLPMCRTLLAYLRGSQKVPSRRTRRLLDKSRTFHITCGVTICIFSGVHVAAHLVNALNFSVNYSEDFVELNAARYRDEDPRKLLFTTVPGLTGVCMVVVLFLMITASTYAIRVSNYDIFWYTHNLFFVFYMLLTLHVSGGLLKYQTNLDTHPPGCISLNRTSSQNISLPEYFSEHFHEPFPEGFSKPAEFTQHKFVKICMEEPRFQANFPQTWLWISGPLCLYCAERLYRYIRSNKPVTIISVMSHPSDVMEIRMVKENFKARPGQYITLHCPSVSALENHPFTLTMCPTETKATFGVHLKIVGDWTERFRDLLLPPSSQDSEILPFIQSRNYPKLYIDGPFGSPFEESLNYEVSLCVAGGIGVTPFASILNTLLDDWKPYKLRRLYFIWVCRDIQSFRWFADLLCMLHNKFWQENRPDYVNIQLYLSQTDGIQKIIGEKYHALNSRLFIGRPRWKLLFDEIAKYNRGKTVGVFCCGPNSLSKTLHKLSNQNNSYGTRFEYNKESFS
Streptavidin (Streptomyces avidinii), sequence (P22629 whole entry, looked up): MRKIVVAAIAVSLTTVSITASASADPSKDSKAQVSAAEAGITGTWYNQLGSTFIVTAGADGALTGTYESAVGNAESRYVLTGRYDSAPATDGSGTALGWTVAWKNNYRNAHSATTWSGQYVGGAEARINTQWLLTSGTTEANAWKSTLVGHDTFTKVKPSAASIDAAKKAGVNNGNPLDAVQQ

SMILES	composite z-score [1]	z-score [2]	z-score [3]	z-score [4]	z-score [5]	composite z-score [6]	composite z-score [7]	composite z-score (Torsin-1A (Homo sapiens) [8])	composite z-score (Torsin-1A (Homo sapiens) [9])	composite z-score [10]	z-score [11]	composite z-score [12]	z-score [13]	z-score [14]	z-score [15]	z-score [16]	z-score [17]	z-score [18]	z-score [19]	z-score [20]
O=C(CS)NCCCCCNC(=O)[C@@H]1C[C@@H]2C(=O)N3CCC[C@H]3C(=O)N2[C@@H]1c1cccc(OCCO)c1	0.336	-0.0341 (inactive)	-0.448 (inactive)	0.143 (inactive)	-0.16 (inactive)	0.281	-0.46	1.44	0.656	0.792	-1.26 (inactive)	-0.781	2.76 (inactive)	0.465 (inactive)	-0.87 (inactive)	0.277 (inactive)	-0.645	1.97 (inactive)	0.231 (inactive)	-0.232
CN(C)c1ccc(C(O)C2C=CC3C(=O)N(c4ccccc4)C(=O)C3N2Nc2ccc([N+](=O)[O-])cc2)cc1 (stereo not given)	0.0074	-0.619 (inactive)	0.108 (inactive)	0.49 (inactive)	-0.464 (inactive)	0.769	-0.0736	0.603	0.377	-0.13	-1.16 (inactive)	0.388	4.9 (inactive)	1.16 (inactive)	1.69 (inactive)	0.73 (inactive)	-0.503	-1.95 (inactive)	-4.56 (inactive)	-4.69
Cc1ccc(S[C@]2(C(=O)NCC(F)(F)F)CC(=O)N(Cc3ccccc3)[C@@H]2c2ccc(CO)cc2I)cc1	0.0543	-1.22 (inactive)	0.479 (inactive)	-0.581 (inactive)	1.83 (inactive)	-0.119	0.0228	-0.565	-0.49	0.237	-0.764 (inactive)	0.0355	4.23 (inactive)	0.283 (inactive)	0.173 (inactive)	0.279 (inactive)	-0.404	1.22 (inactive)	-1.33 (inactive)	0.776
CC(C)N1C(=O)C[C@@](C(=O)NCCCN(C)C)(c2ccc([N+](=O)[O-])cc2)[C@H]1c1ccc(CO)cc1	-0.0942	-1.38 (inactive)	0.574 (inactive)	0.764 (inactive)	0.0255 (inactive)	-0.36	-0.157	-0.0639	0.46	0.249	-0.898 (inactive)	0.0129	3.55 (inactive)	1.1 (inactive)	1.82 (inactive)	0.891 (inactive)	0.23	0.778 (inactive)	0.334 (inactive)	-0.00257
COC(=O)C(CC#Cc1ccc2c(c1)[C@]1(C(=O)N2)[C@H](C(=O)N2CCN(c3ncccn3)CC2)[C@H]2C(=O)O[C@H](c3ccccc3)[C@H](c3ccccc3)N2[C@@H]1c1ccc(OCCO)cc1)C(=O)OC	0.545	-1.02 (inactive)	-0.99 (inactive)	-0.671 (inactive)	-0.772 (inactive)	0.736	0.109	0.393	0.798	2.23	0.454 (inactive)	0.2	11 (active)	2.86 (inactive)	1.03 (inactive)	1.4 (inactive)	0.311	1.36 (inactive)	0.504 (inactive)	1.53
CCOC(=O)C[C@H]1[C@H](OC(=O)c2ccc(C(=O)c3ccccc3)cc2)[C@@H](NC(=O)Cc2ccc(OC)cc2)c2cc(OCCCO)ccc2N1C(=O)c1ccccc1	0.328	-0.117 (inactive)	-0.0806 (inactive)	1.47 (inactive)	0.926 (inactive)	0.162	-0.0762	0.0313	0.337	0.622	-0.915 (inactive)	-0.0762	2.41 (inactive)	-0.431 (inactive)	-0.937 (inactive)	0.384 (inactive)	-0.408	-1.25 (inactive)	1.16 (inactive)	0.303
COc1ccc(CCN2C(=O)[C@@]3(Cc4ccccc42)c2ccccc2C(=O)N(Cc2ccccc2OC)[C@H]3c2ccc(CO)cc2)cc1	-0.166	-4.54 (inactive)	0.0431 (inactive)	0.649 (inactive)	-0.341 (inactive)	-0.491	-0.126	-0.194	-0.933	-0.384	2.06 (inactive)	0.595	1.96 (inactive)	-0.373 (inactive)	-0.217 (inactive)	-1.29 (inactive)	3.17	0.348 (inactive)	-0.797 (inactive)	0.327
C#CCN([C@@H](Cc1ccc(O)cc1)C(=O)OC)[C@@H](/C=C/C1CC1)[C@H](O)Cc1ccccc1	-0.595	-5.26 (inactive)	0.709 (inactive)	16.1 (active)	1.17 (inactive)	-0.492	-0.128	-0.541	-0.12	0.825	-1.08 (inactive)	-0.294	3.41 (inactive)	0.761 (inactive)	-0.824 (inactive)	0.353 (inactive)	-0.839	0.544 (inactive)	-0.606 (inactive)	-1.58
